Experiment [1] can be described thus: qHTS assay to identify small molecule antagonists of the glucocorticoid receptor (GR) signaling pathway - cell viability counter screen (AID 720693). Further: nearly all actives have a fitted effect of over 55% in size.
Experiment [2] in a line: qHTS assay for identifying genotoxic compounds that show differential cytotoxicity against isogenic chicken DT40 cell lines with known DNA damage response pathways - wild type cell line (AID 743012). Further: nearly all actives have a fitted effect of over 60% in size. Further: potency means the concentration at half of the fitted maximal effect. The gist of the method: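 Cytotoxicity in repair-proficient parental chicken DT40 cells serves as the comparator for Rad54/Ku70- and Rev3-deficient lines. Cells were exposed to compounds for 40 h at 37 C/5% CO2, and ATP-based luminescence (CellTiter-Glo) measured viability.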
Background: Quantitative high-throughput screening tests each substance at several concentrations.

Experiment [3] is described as follows: qHTS assay for identifying genotoxic compounds that show differential cytotoxicity against isogenic chicken DT40 cell lines with known DNA damage response pathways - Rev3 mutant cell line (AID 743014). Further: nearly all actives have a fitted effect of over 55% in size. Further: potency means the concentration at half of the fitted maximal effect.
Experiment [4] is described as follows: qHTS assay for identifying genotoxic compounds that show differential cytotoxicity against isogenic chicken DT40 cell lines with known DNA damage response pathways - Rad54/Ku70 mutant cell line (AID 743015). Further: nearly all actives have a fitted effect of over 60% in size. Further: potency means the concentration at half of the fitted maximal effect.
The nature of experiment [5]: qHTS assay to identify small molecule antagonists of the androgen receptor (AR) signaling pathway - cell viability counter screen (AID 743033; further: nearly all actives have a fitted effect of over 45% in size).
Experiment [6] in a line: qHTS assay to identify small molecule antagonists of the androgen receptor (AR) signaling pathway using the MDA cell line - cell viability counter screen (AID 743041; further: nearly all actives have a fitted effect of over 45% in size). The method in brief: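 In this qHTS counter assay, fluorescence intensity after CellTiter-Fluor addition indicated viability of MDA-kb2 AR-luc cells given compounds and R1881 for 16 h at 37C.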
Experiment [7] can be described thus: qHTS assay to identify small molecule antagonists of the thyroid receptor (TR) signaling pathway - cell viability counter screen (AID 743064). Further: nearly all actives have a fitted effect of over 50% in size. Further: potency means the concentration at half of the fitted maximal effect. The gist of the method: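 In rat pituitary GH3.TRE-Luc reporter cells co-exposed to compound and 1 nM T3 for 23.5 h, cytotoxicity was assessed with CellTiter-Fluor in the same wells, read by fluorescence.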
The target in experiment [8] is Androgen receptor (Homo sapiens) (UniProt P10275). Briefly: qHTS assay to identify small molecule agonists of the androgen receptor (AR) signaling pathway using the MDA cell line (AID 743040; further: nearly all actives have a fitted effect of over 20% in size; further: potency means the concentration at half of the fitted maximal effect). The method in brief: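 Cell-based luciferase reporter: MDA-kb2, MMTV promoter (AR + GR response elements). 16 h compound exposure at 37C; ONE-Glo, 30 min RT, luminescence.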

For experiment [9] the target is unchanged. Description: qHTS assay to identify small molecule antagonists of the androgen receptor (AR) signaling pathway (AID 743035; active means well fitted inhibition curve with a large enough effect in the signal ratio in the repeat runs, not every such curve was filed as active; the % refers to the signal ratio). The gist of the method: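 Steps: seed AR-UAS-bla GripTite HEK293 cells, incubate 4 h at 37C; pin in test compound, then add agonist R1881; incubate 16 h at 37C; add LiveBLAzer B/G FRET substrate, 2 h at room temperature; read fluorescence.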

The target is the same in experiment [10]. Briefly: qHTS assay to identify small molecule agonists of the androgen receptor (AR) signaling pathway (AID 743036; active means well fitted activation curve with a large enough effect in the signal ratio in the repeat runs, with a control signal flat, not every such curve was filed as active; the % refers to the signal ratio). The gist of the method: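 Cell-based FRET reporter assay: HEK293 line with a UAS-beta-lactamase construct, compounds added in DMSO, 16 h exposure at 37C, then 2 h substrate step at room temperature and fluorescence intensity read.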

Where “and” joins values, the source holds several entries; their conditions need not be identical. Equal entries are not always repeated. A number with no mark means an inactive call. Records with an inconclusive call do not appear. Calls of active or inactive are those of the source. Unless noted, the call rests on the fitted dose curve; in most records, active means well fitted curve in the direction sought with a large enough effect in the repeat runs; inconclusive means weak or mixed curves; inactive means no such curve, though single readings can be large; an effect the other way counts as inactive or inconclusive.

Chain of Androgen receptor (Homo sapiens) (P10275 whole entry, looked up): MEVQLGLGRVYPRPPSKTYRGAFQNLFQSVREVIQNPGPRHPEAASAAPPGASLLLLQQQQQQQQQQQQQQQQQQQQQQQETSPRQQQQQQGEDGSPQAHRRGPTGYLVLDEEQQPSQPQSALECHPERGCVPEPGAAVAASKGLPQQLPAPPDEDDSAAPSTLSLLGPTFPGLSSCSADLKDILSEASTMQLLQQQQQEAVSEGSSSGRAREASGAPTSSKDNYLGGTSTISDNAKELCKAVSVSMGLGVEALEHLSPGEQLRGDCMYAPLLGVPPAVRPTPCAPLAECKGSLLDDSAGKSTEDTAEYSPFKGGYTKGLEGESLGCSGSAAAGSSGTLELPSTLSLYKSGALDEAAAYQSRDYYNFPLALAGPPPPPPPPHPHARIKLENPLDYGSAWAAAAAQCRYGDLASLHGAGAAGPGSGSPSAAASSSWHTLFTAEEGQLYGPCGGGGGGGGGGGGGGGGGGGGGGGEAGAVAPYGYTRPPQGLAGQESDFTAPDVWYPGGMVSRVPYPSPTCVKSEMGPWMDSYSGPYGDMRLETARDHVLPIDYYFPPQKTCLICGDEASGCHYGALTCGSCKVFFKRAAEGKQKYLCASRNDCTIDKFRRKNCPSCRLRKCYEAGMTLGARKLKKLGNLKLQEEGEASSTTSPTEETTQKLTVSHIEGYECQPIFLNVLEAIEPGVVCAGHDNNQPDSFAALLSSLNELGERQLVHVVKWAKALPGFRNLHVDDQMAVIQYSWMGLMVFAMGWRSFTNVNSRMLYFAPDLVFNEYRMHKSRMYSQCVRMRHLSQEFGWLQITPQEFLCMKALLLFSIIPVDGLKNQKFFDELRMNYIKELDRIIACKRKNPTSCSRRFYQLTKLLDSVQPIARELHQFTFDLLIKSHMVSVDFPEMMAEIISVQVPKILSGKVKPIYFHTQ

Regarding `CN(C)[C@@H]1C(=O)C(C(=O)NCN2CCCC2)=C(O)[C@@]2(O)C(=O)C3=C(O)c4c(O)cccc4[C@@](C)(O)C3C[C@@H]12` (some centres not stated), the call in experiment [1] and in experiment [5] was inactive. Moreover, the Potency entry in experiment [2], in experiment [3], in experiment [4], in experiment [6] and in [7] was “inactive” throughout.

Regarding `O=C(O)CNC(=O)c1ccc(CO)o1`, the compound was classed as inactive in experiment [1] and in [5]. Besides, the Potency result in experiment [2], in [3], in [4], in experiment [6] and in [7] was “inactive” in each case.

Turning to `CC/C=C\CCOC(C)OCC` (configuration not stated), the outcome in experiment [1] and in experiment [5] was inactive. For the same compound, the Potency result in experiment [2], in experiment [3], in experiment [4], in experiment [6] and in experiment [7] was “inactive” each time.

With `CCOC(=O)COC(=O)c1ccccc1C(=O)OCC`, the compound was classed as inactive in experiment [1] and in experiment [5]. Moreover, the Potency entry in [2], in experiment [3], in experiment [4], in experiment [6] and in experiment [7] was “inactive” throughout.

`CCNS(=O)(=O)c1ccc(C)cc1`: the outcome in [1] and in [5] was inactive. In addition, the Potency result in experiment [2], in [3], in experiment [4], in experiment [6] and in experiment [7] was “inactive” each time.

As for `CCCCCCC#CC(=O)OC`, the compound was called inactive in experiment [1] and in experiment [5]. The Potency result in experiment [2], in [3], in experiment [4], in experiment [6] and in experiment [7] was “inactive” each time.

For the compound `CN1CCN(c2cc3c(nn2)Oc2ccccc2N3C)CC1`, the result in experiment [1] and in experiment [5] was inactive. Also, the Potency entry in [2], in experiment [3], in [4], in experiment [6] and in experiment [7] was “inactive” in each case.

Regarding `Cc1ccc(C(=O)c2ccc(CC(=O)O)n2C)cc1`, in experiment [1], the call was inactive. Besides, the Potency result in experiment [2], in [3], in experiment [4], in experiment [8], in experiment [6] and in [7] was “inactive” throughout.

With `O=C(CO)[C@@H](O)[C@H](O)[C@@H](O)CO`, the outcome in experiment [1] and in experiment [5] was inactive. In addition, the Potency result in experiment [2], in [3], in [4], in experiment [6] and in experiment [7] was “inactive” in each case.

Take `CCCCN1C=CN(C)C1`: the outcome in [1] and in [5] was inactive. The Potency result in [2], in experiment [3], in experiment [4], in experiment [6] and in experiment [7] was “inactive” in each case.

For `Nc1ccn([C@@H]2O[C@H](CO)[C@@H](O)[C@@H]2O)c(=O)n1`, the compound was called inactive in experiment [1] and in [5]. Further, the Potency in experiment [2] is 61.1 nM (active); in experiment [3] it was 43.3 nM (active); in experiment [4] it was 43.3 nM (active); in [7], 217 nM (active). Moreover, in experiment [6], the Potency result was “inactive”.

`CCO[Si](OCC)(OCC)c1ccccc1`: the call in experiment [1] and in [5] was inactive. Further, the Potency result in experiment [2], in experiment [3], in experiment [4], in [6] and in experiment [7] was “inactive” each time.

With `CO[Si](C)(OC)c1ccccc1`, the result in experiment [1] and in experiment [5] was inactive. Further, the Potency entry in [2], in experiment [3], in experiment [4], in [6] and in [7] was “inactive” in each case.

As to `CCOCC(C)O` (configuration not stated), the compound was called inactive in [1] and in experiment [5]. The Potency entry in experiment [2], in experiment [3], in [4], in experiment [6] and in experiment [7] was “inactive” each time.

For the compound `CCC1C(=O)OCC1Cc1cncn1C` (configuration not stated), the compound was classed as inactive in [1] and in [5]. Moreover, the Potency result in experiment [2], in experiment [3], in experiment [4], in experiment [6] and in [7] was “inactive” in each case.

Consider `C=CN1CCCCCC1=O`, for which the result in [1] and in experiment [5] was inactive. Further, the Potency entry in experiment [2], in experiment [3], in experiment [4] and in experiment [7] was “inactive” throughout.

`NC(=O)Cc1cccc2ccccc12`: the compound was called inactive in experiment [1] and in experiment [5]. Also, the Potency result in experiment [2], in [3], in [4], in [6] and in experiment [7] was “inactive” throughout.

On to `CC(C)[C@H]1CC[C@@H](C)CC1=O`, for which the outcome in experiment [1] and in [5] was inactive. Besides, the Potency entry in experiment [2], in experiment [3], in experiment [4], in [6] and in experiment [7] was “inactive” in each case.

Turning to `CN1C(C)(C)CC(O)CC1(C)C`, the compound was called inactive in [1] and in [5]. For the same compound, the Potency result in [2], in [4], in experiment [6] and in experiment [7] was “inactive” each time.

With `COc1ccc2cc1Oc1cc3c(cc1OC)CC[N+](C)(C)[C@H]3Cc1ccc(cc1)Oc1c(OC)c(OC)cc3c1[C@@H](C2)[N+](C)(C)CC3`, the outcome in experiment [1] and in experiment [5] was inactive. Further, the Potency result in [2], in [4], in experiment [6] and in [7] was “inactive” throughout.

Consider `CC(=O)Nc1ccc(OCC(O)CNC(C)C)cc1` (configuration not stated), for which the compound was called inactive in [1] and in experiment [5]. For the same compound, the Potency result in experiment [2], in experiment [4], in [6] and in [7] was “inactive” in each case.

As to `CO/N=C(\C(=O)N[C@@H]1C(=O)N2C(C(=O)O)=C(CSc3nc(=O)c(O)nn3C)CS[C@H]12)c1csc(N)n1`, the outcome in experiment [1] and in experiment [5] was inactive. Also, the Potency entry in experiment [2], in experiment [4], in experiment [6] and in experiment [7] was “inactive” in each case.

As for `NS(=O)(=O)Cc1noc2ccccc12`, the compound was classed as inactive in [1], in [5] and in [10]. Besides, the Potency entry in [2], in experiment [4], in [9], in [8], in experiment [6] and in experiment [7] was “inactive” in each case.

Turning to `CCCCS(=O)(=O)N[C@@H](Cc1ccc(OCCCCC2CCNCC2)cc1)C(=O)O`, the call in [1] and in [5] was inactive. Besides, the Potency result in [2], in experiment [4], in experiment [9], in [8], in experiment [6] and in experiment [7] was “inactive” throughout.

With `CN(C)C(=O)Oc1ccc[n+](C)c1`, the result in [1] and in experiment [5] was inactive. For the same compound, the Potency entry in experiment [2], in experiment [4] and in [6] was “inactive” each time.

With `Cc1nc2ccc(CN(C)c3ccc(C(=O)N[C@@H](CCC(=O)O)C(=O)O)s3)cc2c(=O)[nH]1`, the call in experiment [1], in [5] and in experiment [10] was inactive. Also, the Potency in experiment [2] was 3.8 nM (active) and 7.5 nM (active); in experiment [4], 2.1 nM (active) and 4.2 nM (active). Also, the Potency result in [9], in experiment [8], in experiment [6] and in experiment [7] was “inactive” each time.

For the compound `O=C(c1ccccc1)C1(O)CCCCC1`, the result in [1] and in [5] was inactive. Also, the Potency entry in experiment [2], in experiment [3], in experiment [6] and in experiment [7] was “inactive” throughout.

On to `CC(=O)c1ccc2ccccc2c1`, for which the compound was called inactive in [1] and in experiment [5]. The Potency result in experiment [2], in experiment [4], in [6] and in experiment [7] was “inactive” throughout.

In the case of `CCCCCCCCCCOc1cc2c(=O)c(C(=O)OCC)c[nH]c2cc1OCC`, the compound was called inactive in experiment [1] and in experiment [5]. For the same compound, the Potency entry in experiment [2], in [4], in [6] and in experiment [7] was “inactive” in each case.

With `CC(=O)N1C[C@H](O)C[C@H]1C(=O)O`, the call in [1] and in experiment [5] was inactive. Further, the Potency entry in experiment [2], in experiment [4], in experiment [9], in [6] and in experiment [7] was “inactive” in each case. The Potency in [8] is 26600 nM (active).

As for `c1ccc(Cc2ccccc2)cc1`, the compound was called inactive in experiment [1]. Also, the Potency result in [2], in [3], in experiment [4], in experiment [6] and in experiment [7] was “inactive” in each case.

For the origin of these results see PubChem BioAssay (Tox21).
